Measurements from publication PMC4336329 (PLoS ONE, 2015).
Hit rate of the full screen: of about 310,000 compounds, about 14,000 (4.5%) showed an effect of 50% or more. The effect is printed as a negative number. The sample holds strong results, similar compounds and a random draw of the others, so the mix is not that of the screen.

target: human ether-à-go-go-related gene (hERG) potassium channel (human, UniProt Q12809); experiment: primary screen, population patch clamp on CHO cells stably expressing hERG; higher = less effect of the substance
Sequence (Q12809 whole entry, looked up): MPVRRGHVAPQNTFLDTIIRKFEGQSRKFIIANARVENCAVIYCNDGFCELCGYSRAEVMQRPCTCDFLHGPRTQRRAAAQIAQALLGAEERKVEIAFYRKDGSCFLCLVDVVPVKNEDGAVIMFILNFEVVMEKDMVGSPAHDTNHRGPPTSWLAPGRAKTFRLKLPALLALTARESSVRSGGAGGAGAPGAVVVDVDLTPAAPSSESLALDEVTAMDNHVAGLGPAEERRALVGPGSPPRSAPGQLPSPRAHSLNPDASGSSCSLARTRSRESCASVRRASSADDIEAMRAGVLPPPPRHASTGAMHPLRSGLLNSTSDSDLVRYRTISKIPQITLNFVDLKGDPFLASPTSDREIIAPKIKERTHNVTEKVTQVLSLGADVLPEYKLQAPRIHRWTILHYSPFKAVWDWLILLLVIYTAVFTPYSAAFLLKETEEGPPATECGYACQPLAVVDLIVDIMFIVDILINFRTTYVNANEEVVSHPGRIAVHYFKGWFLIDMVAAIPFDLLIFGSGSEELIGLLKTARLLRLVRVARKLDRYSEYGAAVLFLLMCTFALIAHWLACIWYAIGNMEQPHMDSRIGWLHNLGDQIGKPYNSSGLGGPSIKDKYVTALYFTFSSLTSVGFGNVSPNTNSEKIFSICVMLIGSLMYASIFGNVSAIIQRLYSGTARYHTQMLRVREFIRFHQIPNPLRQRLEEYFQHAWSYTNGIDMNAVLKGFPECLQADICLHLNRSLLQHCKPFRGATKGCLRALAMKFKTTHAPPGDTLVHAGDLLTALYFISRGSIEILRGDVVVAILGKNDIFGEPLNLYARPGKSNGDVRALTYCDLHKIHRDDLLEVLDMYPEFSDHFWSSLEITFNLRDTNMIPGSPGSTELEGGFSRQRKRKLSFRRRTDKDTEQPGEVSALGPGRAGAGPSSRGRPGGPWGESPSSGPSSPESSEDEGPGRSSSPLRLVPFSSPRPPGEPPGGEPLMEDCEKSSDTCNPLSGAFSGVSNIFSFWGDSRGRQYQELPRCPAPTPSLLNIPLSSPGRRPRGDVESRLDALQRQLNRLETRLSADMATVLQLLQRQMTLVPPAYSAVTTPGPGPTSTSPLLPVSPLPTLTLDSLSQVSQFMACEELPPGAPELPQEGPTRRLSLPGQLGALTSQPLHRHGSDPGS
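Further: peak tail current of the secondary pulse compared with the same well before compound.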

SMILES | hERG current change (%, negative = inhibition) at 10uM
Cn1cc(CN2CCC(O)CC2)c(-c2ccc(Oc3ccccc3)cc2)n1 | -23.7%
COc1ccc(C(CCNC(C)c2ccccc2)C(C)C)cc1 (stereo not drawn) | -4.48%
Cc1ccc(NC(=O)c2sc(C)nc2C)c(C)c1 | 1.97%
CCOC(=O)C1=C(C)N=c2s/c(=C\c3ccc(OCC(=O)O)cc3)c(=O)n2C1c1ccccc1OC (stereo not drawn) | 12.8%
COc1ccc(NC(=O)Cn2c(=O)n(-c3ccccc3)c(=O)c3sccc32)c(OC)c1 | 0.835%
O=C(NCCc1cccs1)C1CCC(=O)N(CCc2cccc(F)c2)C1 (stereo not drawn) | -26.1%
O=C(CCC1CCN(C(=O)c2cncs2)CC1)Nc1ccccc1 | -4.83%
O=C(C1CCCN1S(=O)(=O)c1cccc2cccnc12)N1CCc2ccccc2C1 (stereo not drawn) | -57.5%
Cc1ccc(N(C(=O)c2csnn2)C(C(=O)NC2CCCCC2)c2cccnc2)c(C)c1 (stereo not drawn) | -5.38%
O=C(COc1ccccc1)N1CCN(C(=O)c2cccs2)CC1 | -13.4%
Cc1noc(/C=C/c2nn(C)cc2Cl)c1[N+](=O)[O-] | 16.6%
Cc1c(C(c2cccc([N+](=O)[O-])c2O)c2c(C)n(C)n(-c3ccccc3)c2=O)c(=O)n(-c2ccccc2)n1C | -2.28%
CCOC(=O)c1ccc(NCc2cccnc2)cc1 | 0.518%
O=C(O)c1cc([N+](=O)[O-])ccc1N1CCCCC1 | -1.28%
CS(=O)(=O)c1ccc(Cl)c(NC(=O)c2cccc(-n3cnnn3)c2)c1 | -65.6%
O=C(CN1CCOCC1)N/N=C/c1ccc(-c2ccc(Br)cc2)o1 | -67.1%
CCCn1nnnc1NCc1ccc(OC)cc1 | 15.3%
Cc1ccccc1NC(=O)C1CCN(c2cc(-c3ccccc3)nc3ncnn23)CC1 | -8.86%
CCOc1c(C)cnc2c1c(=O)n(Cc1cccc(Cl)c1)c(=O)n2C | -36.1%
CCOc1ccccc1N1CCN(Cc2ccc(OC)c(OC)c2)CC1 | -69.2%
CCn1c(COc2cccc(C)c2)nnc1SCC(=O)Nc1cccc(C(=O)OC)c1 | -2.45%
COc1cccc(CN2CCN(Cc3cccc(F)c3)CC2)c1.O=C(O)C(=O)O | -6.47%
COc1ccc(C(CNC(=O)COc2ccccc2)N2CCCCC2)cc1 (stereo not drawn) | -29.3%

SMILES | hERG current change (%, negative = inhibition) at 10uM
COC(=O)C1=C(C)N(Cc2ccccc2)C(=NCC(C)C)N[C@H]1c1ccccc1 | -55.9%
O=C(c1cccc([N+](=O)[O-])c1)N1CCN(S(=O)(=O)N2CCCCC2)CC1 | -15.2%
CC(CN1CCOCC1)OC(=O)c1ccccc1Cl.Cl (stereo not drawn) | 12%
CCN(CC)S(=O)(=O)c1ccc(Cl)c(C(=O)Nc2cc(C)nn2-c2ccccc2)c1 | -26.3%
O=C(Nc1ccc2oc(=O)ccc2c1)c1ccc(-c2ccc(Cl)cc2)o1 | 3.37%
O=C(c1cccc([N+](=O)[O-])c1)N1CCN(S(=O)(=O)/C=C/c2ccccc2)CC1 | -64.3%
COc1ccc(N2CCN(C(=O)C3(C)CC3(Cl)Cl)CC2)cc1 (stereo not drawn) | 2.66%
O=C(Nc1ccccc1F)Nc1cc(S(=O)(=O)N2CCOCC2)ccc1N1CCCC1 | -19%
CCOC(=O)c1c(NC(C)=O)sc2c(O)c(Br)ccc12 | 6.88%
CCc1cccc(CC)c1NC(=O)CN1CCN(c2ccccc2)CC1.Cl | -15.7%
O=[N+]([O-])c1ccccc1S(=O)(=O)Nc1ccc(S(=O)(=O)N2CCOCC2)cc1 | 14.7%
CN1c2ccccc2C(C)(C)C12C=Cc1cc(O)ccc1O2 (stereo not drawn) | -5.61%
COc1ccc(Br)cc1CN1CCN(C(=O)c2cccc(F)c2)CC1.O=C(O)C(=O)O | -39.2%
C/C(Cn1nnc2ccccc21)=N\OC(=O)c1ccccc1C | -63.9%
CC(=O)N=c1scc(-c2ccccc2)n1-c1cccc(O)c1 | 7.32%
Cc1ccccc1CN(C)CC(=O)NC(C)CCc1ccccc1 (stereo not drawn) | -17.2%
O=S(=O)(c1ccc2c(c1)OCCO2)N1CCN(Cc2ccc3c(c2)OCO3)CC1 | 3.98%
O=C(Nc1ccccc1F)C(=O)c1cn(CC(=O)N2CCCCC2)c2ccccc12 | 13.8%
Cc1ccc(OCC(=O)N2CCN(C(=O)c3cccc(F)c3)CC2)cc1 | -13.3%
CNc1oc(-c2cccs2)nc1S(=O)(=O)c1ccccc1 | -18.7%
CC1CCCCN1C(=S)Nc1ccc2nc3n(c(=O)c2c1)CCCCC3 (stereo not drawn) | -59%
Cc1ccc(OCCn2cnc3cc([N+](=O)[O-])ccc3c2=O)cc1 | -8.19%
